High-throughput results: PubChem, National Center for Advancing Translational Sciences (NCATS)
An excerpt weighted towards active compounds, which were near 6.4% of everything screened.
VP16 counter: inhibits Gal4-VP16 luciferase reporter, ROR gamma counter-screen. Drosophila S2 Gal4-VP16 UAS-luciferase, luminescence, 20 h. 3.5% of 310,000 active. Potency, µM (series often up to 53.6 µM), inactives show at the highest dose activity, negative = inhibition, most hits filed as inhibitors;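 also: Gal4-VP16 expression switched on by copper sulfate through the metallothionein promoter; nearly all actives have a fitted effect of over 50% in size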
Luc counter: Kinase-Glo luciferase inhibition (counter-screen); Q27757; Kinase-Glo luciferase, ATP luminescence, 8 min; Potency, µM (doses to about 38.3 µM), inactives show at the top dose activity change, negative = inhibition, hits mostly inhibitors; 0.28% of 200,000 active; AID 1379; also: nearly all actives have a fitted effect of over 60% in size
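Kinase-Glo luciferase light output from ATP and luciferin was measured with 10 uM ATP, within the enzyme's linear range. Buffer: 50 mM imidazole pH 7.2, 50 mM KCl, 7 mM MgCl2, 0.01% Tween 20, 0.05% BSA; luminescence read after 8 min at ambient temperature.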
RORg inh: ROR gamma (mouse) transcription inhibition. P51450. Drosophila S2 Gal4-RORgamma UAS-luciferase reporter, 20 h. Potency, µM (series often up to 53.6 µM), without a hit: at the top dose activity change, negative = inhibition, most hits filed as inhibitors. 5.4% of 310,000 active; also: nearly all actives have a fitted effect of over 60% in size
Target sequence (P51450 whole entry, looked up, the tested form may be a part): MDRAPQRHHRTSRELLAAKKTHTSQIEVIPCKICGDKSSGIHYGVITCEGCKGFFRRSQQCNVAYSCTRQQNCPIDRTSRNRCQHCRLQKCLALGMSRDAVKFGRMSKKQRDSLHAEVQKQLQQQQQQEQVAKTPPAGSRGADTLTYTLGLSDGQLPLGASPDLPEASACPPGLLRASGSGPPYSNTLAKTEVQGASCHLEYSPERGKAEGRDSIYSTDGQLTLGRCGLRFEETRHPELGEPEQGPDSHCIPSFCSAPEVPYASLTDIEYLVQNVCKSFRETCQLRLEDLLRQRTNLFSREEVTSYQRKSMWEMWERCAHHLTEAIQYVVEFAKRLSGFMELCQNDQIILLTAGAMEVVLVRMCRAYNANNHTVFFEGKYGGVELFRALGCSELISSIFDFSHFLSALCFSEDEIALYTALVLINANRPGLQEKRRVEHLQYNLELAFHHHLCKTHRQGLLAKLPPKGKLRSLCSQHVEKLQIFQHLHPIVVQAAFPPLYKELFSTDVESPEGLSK
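A Gal4/UAS one-hybrid system in insect cells: metallothionein-promoter Gal4–ROR gamma fusion plus Photinus luciferase reporter. Copper sulfate 700 uM final, 20 hr ambient incubation, luminescent detection after 10 min with reagent.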
Active calls of the source: *; u = inconclusive; x = not tested or not shown; ! = not active in a repeat; [ ] = another dose, or the depositor's remark. Calls follow the shape of the dose curve; as a rule, active = well fitted curve in the direction sought with a large enough effect; inconclusive = small, poorly fitted or top-dose-only effect, or another doubt; inactive = no such curve, though single readings can be large; an effect the other way counts as inactive or inconclusive. % is scaled to controls: 0 for no effect and ±100 for the full control effect; potency is read from the fitted curve at half-maximal effect.

SMILES	VP16 counter	Luc counter	RORg inh
Cc1ccc(NC(=O)c2cc(N3C(=O)CCC3=O)ccc2N2CCOCC2)cc1	-2.5%	-0.4%	25.1%
Cc1ccc(Sc2cc(C)nc(-c3ccccn3)n2)cc1	3.16µM*	x	0.355µM*
CCn1cc(C2=NCC(C)O2)c2ccccc21 (stereo unspecified)	u	1.3%	17.8µM*
COc1ccc(-c2noc(CNC(=O)c3ccoc3C)n2)cc1OC	5.5%	x	-0.5%
COc1ccc(S(=O)(=O)NCC2CCCN(Cc3ccccc3C)C2)cc1 (stereo unspecified)	10.9%	-4.8%	1.4%
Cc1nn(Cc2ccccc2)c(C)c1/C=N/NC(=O)c1ccccc1O	17.8µM*	x	11.2µM*
CCCCOc1ccc(Br)cc1CSC(=N)N	10µM*	-2.1%	u
CC(/C=C/c1ccc2c(c1)OCO2)=N/NC(=O)c1ccc(C)nc1	7.94µM*	-0.3%	7.94µM*
Cc1[nH]c2ccccc2c1/C=N/NC(N)=S	-8.7%	x	-38.5%
Cc1ccc(S(=O)(=O)CNC(=S)c2cccc(Cl)c2)cc1	u	0.2%	22.4µM*
CC(C)CC1CC(C)(c2csc(NNC(=O)c3ccccc3)n2)OC1=O (stereo unspecified)	-25.5%	1.3%	10µM*
Oc1ccc(Cl)cc1-c1cc(-c2ccccc2)n[nH]1	4.47µM*	3.4%	1.41µM*
Cc1ccc(-c2cc(C(=O)Nc3ccccn3)c3ccccc3n2)o1	-17.3%	-1.1%	2.1%
O=S(=O)(NC1CCCCCCC1)c1ccccc1	-6.8%	x	15.4%
Cc1ccc(S(=O)(=O)NC(CC(=O)NCC2CCCO2)c2ccccc2)cc1 (stereo unspecified)	-13.1%	-2.7%	-17.5%
COc1ccc(/C=C/c2cc(C(=O)O)c3ccccc3n2)cc1	1.41µM*	x	1.12µM*
CCN(CC)c1ccc(/C=N/NC(=O)Nc2nonc2N)cc1	-99.1%	-1.3%	7.08µM*
CC(=O)Nc1c(Cl)cc([N+](=O)[O-])c2ccccc12	1.9%	-0.2%	22.6%
COc1ccc(C(=O)OCC(=O)NC2CC2)cc1[N+](=O)[O-]	-19.2%	-3.9%	-14.3%
S=C(Nc1ccc2c(c1)OCO2)N1CCN(Cc2ccco2)CC1	11.2µM*	-1.2%	11.2µM*
CCOc1cc(/C=C2\SC(=S)N(N3CCOCC3)C2=O)ccc1O	-5.7%	x	6.0%
COc1ccc(N2CCN(C(=O)CC(C)S(=O)(=O)c3ccc4c(c3)NC(=O)CO4)CC2)cc1 (stereo unspecified)	-26.6%	x	u
Cc1ccsc1/C=N/n1c(COc2ccccc2)n[nH]c1=S	6.31µM*	3.2%	6.31µM*
COc1ccc(Cl)cc1-c1nc(SCC(=O)N(C)C)n[nH]1	-1.4%	2.6%	-9.5%
O=C(CSc1nnc(-c2cccc(Br)c2)o1)N1CCOCC1	u	x	-5.2%
SMILES	VP16 counter	Luc counter	RORg inh
CCOC(=O)C(=O)C1(C(=O)OCC)Oc2cc(OC)cc(OC)c2C(=O)C1c1ccccc1 (stereo unspecified)	-7.9%	-1.5%	19.0%
Cc1ccc2nc(NC(=O)c3cccc(-c4cc5ccccc5oc4=O)c3)sc2c1	-7.7%	-1.3%	u
C=CCCCCCCCCCCCC(O)CC(O)CO (stereo unspecified) (tested in a mixture with another compound)	14.2%	-2.6%	21.7%
COc1ccc(NC(=O)c2cc(-c3cccc(OC)c3)on2)cc1	-1.9%	-0.9%	-14.8%
Cc1onc(-c2ccccc2Cl)c1C(=O)Nc1nnc(-c2ccc(Cl)cc2Cl)s1	u	2.5%	14.1µM*
Cc1ccc(O)c(/C=N/NC(=O)c2[nH]ncc2Br)c1	1.26µM*	u	1.26µM*
Cc1ccc(-n2[nH]c(=O)c3cccnc32)cc1	5.2%	-2.7%	21.3%
COC(=O)c1[nH]c2c(c1C)C(=O)CC(c1cccc(OC)c1)C2 (stereo unspecified)	7.4%	x	26.6%
C/C(=N\Nc1ccc(Cl)c(C(=O)O)c1)c1ccccn1	22.1%	x	u
COC(=O)[C@@H](NC(=O)O[C@@H]1C(=O)c2ccc(OC)cc2O[C@H]1c1ccc2c(c1)OCO2)C(C)C	6.7%	2.4%	16.0%
NC(=O)CC(NC(=O)Cc1cccc2ccccc12)c1ccc(N2CCc3ccccc3C2)c([N+](=O)[O-])c1 (stereo unspecified)	-5.0%	x	-11.7%
CCn1c(-c2cc(OC)c(OC)c(OC)c2)n[nH]c1=S	18.9%	1.9%	u
Cc1cccc(OCCn2cc(/C=N/NC(=O)c3ccncc3)c3ccccc32)c1	5.62µM*	-0.9%	4.47µM*
CCOc1cc(C(=S)N2CCCCC2)ccc1OS(=O)(=O)c1ccc(Cl)cc1	-20.8%	-0.2%	10µM*
O=C(Oc1ccc(Br)cc1C(=S)N1CCOCC1)c1ccc([N+](=O)[O-])cc1[N+](=O)[O-]	-24.9%	x	-18.1%
CCn1c(-c2ccc(F)cc2)n[nH]c1=S	2µM*	0.8%	1.12µM*
CC(=O)c1cccc(NC(=O)c2cc(-c3cccs3)on2)c1	-5.8%	x	-39.1%
CN(C(=O)COc1ccc([N+](=O)[O-])cc1)C1CCS(=O)(=O)C1 (stereo unspecified)	-5.8%	x	3.0%
O=C(NCc1ccccn1)c1ccc(NS(=O)(=O)c2cccc(Cl)c2)cc1	4.9%	x	5.3%
CC(C)(C)c1cc(=O)n(-c2ccccc2)[nH]1	-13.9%	0.9%	9.0%
Cc1ccc(C)c(NC(=O)C(Sc2nc3ccc(C)cc3[nH]2)c2ccccc2)c1 (stereo unspecified)	u	-4.6%	u
O=C(CCC(=O)N(CC(=O)NC1CCCC1)c1ccccc1F)Nc1nccs1	5.2%	x	12.6µM*
CC1=CC(=C(C#N)c2nc3ccccc3s2)C=C(C)N1CC1CCCO1 (stereo unspecified)	1.6%	-2.3%	36.5%
Cc1ccc(NC(=O)CCC(=O)NNC(=S)Nc2ccccc2)c(C)c1	2.6%	-1.1%	15.3%
COC(=O)c1ccc2c(=O)n(-c3ccccc3F)c(=S)[nH]c2c1	5.62µM*	1.3%	3.16µM*
SMILES	VP16 counter	Luc counter	RORg inh
COCCNC(=S)Nc1ccc2nc(N3CCOCC3)cc(C)c2c1	1.8%	x	u
CCOC(=O)c1cccc(Nc2nc(C)cc(C)n2)c1	24.1%	0.6%	7.6%
Cc1ccc(NC(=O)CSc2nnc(NC(=O)c3ccc(S(=O)(=O)N4CCOCC4)cc3)s2)cc1	31.6µM*	0.3%	-103.4%
COC(=O)c1cc(-c2ccc3ccccc3c2)[nH]c(=O)c1C#N	x	-2.2%[7.66 µM]	x
O=C(Nc1ccc(Cl)c(C(F)(F)F)c1)c1ccncc1	22.2%	-1.5%	-2.8%
Cn1nc(CC(=O)Nc2ccc3c(c2)OCCO3)c2ccccc2c1=O	7.94µM*	-2.3%	-34.1%
CCCCOC(=O)C1=C(C)NC(=O)NC1c1ccccc1 (stereo unspecified)	-2.1%	x	35.2%
C/C(Cn1nnc2ccccc21)=N\NC(=O)c1ccc(Br)cc1	-4.6%	0.8%	u
CCn1c(SCC(=O)NNC(=O)c2ccc(C)cc2)nnc1C1CC1	-7.1%	x	-5.7%
CCC(CNc1cc(OC)cc2cccnc12)NC1CCCCC1 (stereo unspecified)	u	x	15.8µM*
S=C(Nc1ccccc1)Nc1nccs1	-12.6%	-4.3%	4.4%
COc1cc(OC)cc(-c2cc3nc(C)c(CCC(=O)NC(C)CCc4ccco4)c(C)n3n2)c1 (stereo unspecified)	-18.1%	0.5%	u
